A short description of assay [1]: qHTS assay to identify small molecule inhibitors of chordoma cells - UCH-2 (AID 1259356). Note: series mostly up to about 46 µM.
The nature of assay [2]: NS1 protein of Zika virus - qHTS assay to identify small molecule inhibitors in human HEK 293 cells (AID 1347053). Note: series mostly up to about 46 µM; nearly all actives have a fitted effect of over 55% in size. An outline of the steps: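 Compound-treated (1 h pre-infection) HEK 293 cells infected with ZIKV MR766, MOI = 0.5; after 24 h at 37 C, NS1 read by TR-FRET; data normalized to uninfected and infected controls.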
Assay [3] can be described thus: qHTS for Inhibitors of the Functional Ribonucleoprotein Complex (vRNP) of Lassa (LASV) Arenavirus: LASV Primary Screen - GLuc reporter signal (AID 1347082; calls by dose curve; tested in HEK293 reporter line; note: series mostly up to about 57 µM; nearly all actives have a fitted effect of over 60% in size).
The nature of assay [4]: qHTS for Inhibitors of the Functional Ribonucleoprotein Complex (vRNP) of Lassa (LASV) Arenavirus: Viability assay - alamar blue signal for LASV Primary Screen (AID 1347083; calls by dose curve; tested in HEK293 reporter line; note: series mostly up to about 57 µM; nearly all actives have a fitted effect of over 80% in size).
The nature of assay [5]: qHTS for Inhibitors of the Functional Ribonucleoprotein Complex (vRNP) of Lymphocytic Choriomeningitis Arenaviruses (LCMV): Viability assay - alamar blue signal for LCMV Primary Screen (AID 1347085; calls by dose curve; tested in HEK293 reporter line; note: series mostly up to about 57 µM; nearly all actives have a fitted effect of over 80% in size).
Assay [6] in a line: qHTS assay to identify small molecule inhibitors of chordoma cells - UCH-1 (AID 1259355). Note: nearly all actives have a fitted effect of over 55% in size. Note: potency is the fitted concentration of half-maximal effect; series mostly up to about 46 µM. The essentials: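 800 cells/well, overnight attach; compounds pinned at 15 concs, then auranofin/camptothecin/doxorubicin/rubitecan/topotecan combo added; 48hr 37 C, 5% CO2; CellTiter-Glo, 30min RT, luminescence.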
Assay [7] in a line: Natriuretic polypeptide receptor (hNpr1) antagonism - Pilot counterscreen GloSensor control cell line (AID 1347045; calls by dose curve; note: series mostly up to about 38 µM). The essentials: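 Cells were first seeded and incubated overnight at 37C, then loaded with 2% GloSensor substrate for 2 h. Compounds were added for 30 min at room temperature, followed by a baseline read, 50 uM SNP and a final read after 20 min.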
For assay [8], the target named is Atrial natriuretic peptide receptor 1 (Homo sapiens) (UniProt P16066). As to the kind of experiment: Natriuretic polypeptide receptor (hNpr1) antagonism - Pilot screen (AID 1347049; calls by dose curve;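 note: HEK293 cells with hNpr1 and GloSensor cGMP luciferase stimulated by 0.1 nM hNppA; agonist-evoked cGMP luminescence read 20 min after hNppA addition; series mostly up to about 58 µM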). An outline of the steps: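 Receptor antagonism read as cGMP-dependent luminescence in hNpr1/pGS-40F HEK293 cells: pre-read after 30 min compound exposure, post-read 20 min after hNppA agonist at 0.1 nM final, all at room temperature, protected from light; A-71915 titration as control.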
Sequence of Atrial natriuretic peptide receptor 1 (Homo sapiens) (P16066 whole entry, looked up): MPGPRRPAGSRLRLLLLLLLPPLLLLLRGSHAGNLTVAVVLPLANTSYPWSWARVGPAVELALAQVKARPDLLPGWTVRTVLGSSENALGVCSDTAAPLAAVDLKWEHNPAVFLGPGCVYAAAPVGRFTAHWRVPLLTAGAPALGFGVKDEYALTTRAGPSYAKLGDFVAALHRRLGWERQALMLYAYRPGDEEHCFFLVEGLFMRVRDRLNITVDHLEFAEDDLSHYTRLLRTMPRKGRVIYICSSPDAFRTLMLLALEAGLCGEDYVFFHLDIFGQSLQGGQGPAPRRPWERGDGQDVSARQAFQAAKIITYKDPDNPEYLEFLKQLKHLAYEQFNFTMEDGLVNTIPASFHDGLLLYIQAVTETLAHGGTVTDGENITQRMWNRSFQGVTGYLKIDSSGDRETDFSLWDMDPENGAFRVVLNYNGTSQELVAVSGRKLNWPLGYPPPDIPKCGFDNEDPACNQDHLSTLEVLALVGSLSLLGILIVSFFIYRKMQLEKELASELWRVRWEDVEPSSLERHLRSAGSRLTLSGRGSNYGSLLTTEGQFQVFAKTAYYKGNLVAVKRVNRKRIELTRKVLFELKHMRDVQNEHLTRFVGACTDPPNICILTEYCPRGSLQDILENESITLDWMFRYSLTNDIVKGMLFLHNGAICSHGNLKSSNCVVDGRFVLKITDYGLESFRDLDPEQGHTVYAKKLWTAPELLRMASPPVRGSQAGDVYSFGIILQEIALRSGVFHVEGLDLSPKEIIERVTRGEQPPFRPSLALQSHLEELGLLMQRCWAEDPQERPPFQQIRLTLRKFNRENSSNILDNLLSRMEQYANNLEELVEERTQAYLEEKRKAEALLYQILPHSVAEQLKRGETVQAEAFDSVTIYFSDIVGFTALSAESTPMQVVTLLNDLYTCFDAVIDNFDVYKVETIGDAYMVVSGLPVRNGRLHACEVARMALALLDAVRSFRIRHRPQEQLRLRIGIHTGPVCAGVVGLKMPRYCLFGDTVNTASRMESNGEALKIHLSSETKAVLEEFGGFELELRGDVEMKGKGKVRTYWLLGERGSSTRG

Assay [9] has as its target Atrial natriuretic peptide receptor 2 (Homo sapiens) (UniProt P20594). As to the kind of experiment: Natriuretic polypeptide receptor (hNpr2) antagonism - Pilot subtype selectivity assay (AID 1347050; calls by dose curve). An outline of the steps: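 Antagonist mode: compounds (LOPAC1280, seven 1:5 dilutions) added 30 min before 1 nM hNppC stimulation of hNpr2-HEK293 cGMP-sensor cells; luminescence read before and 20 min after agonist at ambient temperature.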

Assay [10] deals with T1, Tyrosine-protein phosphatase non-receptor type substrate 1 (Homo sapiens) + Leukocyte surface antigen CD47 (Homo sapiens) (UniProt P78324+Q08722). As to the kind of experiment: CD47-SIRPalpha protein protein interaction - LANCE assay qHTS validation (AID 1347057; active = well fitted curve in the direction sought with a large enough effect in the signal ratio, with a control signal flat, not every such curve was filed as active; the % refers to the signal ratio; note: series mostly up to about 38 µM). An outline of the steps: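 Inhibition of soluble CD47/SIRPalpha ectodomain association by titrated compounds, measured as 665/615 nm time-resolved FRET ratio after sequential 30 min room-temperature incubations.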
T1 sequence (P78324 whole entry, looked up, the tested form may be a part): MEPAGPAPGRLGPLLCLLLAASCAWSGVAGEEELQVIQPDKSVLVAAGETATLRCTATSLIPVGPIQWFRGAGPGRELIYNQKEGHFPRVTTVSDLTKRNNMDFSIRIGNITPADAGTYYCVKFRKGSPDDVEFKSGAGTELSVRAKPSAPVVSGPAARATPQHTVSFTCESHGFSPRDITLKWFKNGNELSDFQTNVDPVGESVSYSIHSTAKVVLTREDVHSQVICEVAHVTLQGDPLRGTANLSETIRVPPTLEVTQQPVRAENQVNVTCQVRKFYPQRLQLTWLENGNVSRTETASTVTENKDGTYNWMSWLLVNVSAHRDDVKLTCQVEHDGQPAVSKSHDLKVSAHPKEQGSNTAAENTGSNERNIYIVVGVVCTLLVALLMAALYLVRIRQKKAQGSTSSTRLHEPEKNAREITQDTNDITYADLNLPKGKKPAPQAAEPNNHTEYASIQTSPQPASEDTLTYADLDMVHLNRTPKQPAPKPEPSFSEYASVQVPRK
T1 sequence (Q08722 whole entry, looked up, the tested form may be a part): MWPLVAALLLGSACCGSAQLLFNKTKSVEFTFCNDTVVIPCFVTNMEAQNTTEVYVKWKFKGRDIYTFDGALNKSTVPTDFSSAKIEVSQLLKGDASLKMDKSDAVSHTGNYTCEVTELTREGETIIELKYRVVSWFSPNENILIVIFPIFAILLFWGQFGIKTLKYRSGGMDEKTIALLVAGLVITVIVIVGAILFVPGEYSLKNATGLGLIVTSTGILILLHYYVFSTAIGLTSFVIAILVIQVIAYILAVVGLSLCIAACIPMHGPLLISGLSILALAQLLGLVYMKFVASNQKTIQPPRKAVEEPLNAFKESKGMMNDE

Assay [11] deals with T1, Tyrosine-protein phosphatase non-receptor type substrate 1 (Homo sapiens) + Leukocyte surface antigen CD47 (Homo sapiens). As to the kind of experiment: CD47-SIRPalpha protein protein interaction - HTRF assay qHTS validation (AID 1347058; active = well fitted curve in the direction sought with a large enough effect in the signal ratio, not every such curve was filed as active; the % refers to the signal ratio; note: series mostly up to about 38 µM). An outline of the steps: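 Soluble extracellular domains (6His-CD47, Avi-tag-biotinylated SIRPalpha) in PBS pH 7.4 with 0.05% IGEPAL CA-630. Compounds were preincubated 30 min at RT with CD47 and anti-His-Eu, then SIRPalpha and SAV-XL665 were added. TR-FRET 665/615 ratio.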

Assay [12] has the same target. As to the kind of experiment: CD47-SIRPalpha protein protein interaction - Alpha assay qHTS validation (AID 1347059).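 Note: bead proximity luminescence from CD47 binding SIRPalpha after compound preincubation with SIRPalpha.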 An outline of the steps: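 AlphaScreen signal between CD47-His (12.5 nM) and biotin-SIRPalpha (25 nM) soluble extracellular domains, bead-captured via Ni-NTA and streptavidin. Compounds, in 7-point titrations, met SIRPalpha 30 min before CD47; PBS pH 7.4 with 0.05% IGEPAL.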

Assay [13] deals with Parathyroid hormone/parathyroid hormone-related peptide receptor (Homo sapiens) (UniProt Q03431). As to the kind of experiment: qHTS for PTHR1 Agonists: Optimization Screen against the NCGC LOPAC library (AID 1347079).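 Note: GloSensor cAMP luminescence in HEK-293 GP2 cells expressing human PTHR1 with IBMX.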 The essentials: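 HEK-293 GP2 cells, PTHR1 + GloSensor cAMP; 3000 cells/well, o/n. Luciferin + IBMX 0.5mM each (stock), 1 hr 37C. Cpd titration, 1 hr 37C. Lum after 15 min RT. Ctrl M-PTH(1-15) top 10uM.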
Sequence of Parathyroid hormone/parathyroid hormone-related peptide receptor (Homo sapiens) (Q03431 whole entry, looked up): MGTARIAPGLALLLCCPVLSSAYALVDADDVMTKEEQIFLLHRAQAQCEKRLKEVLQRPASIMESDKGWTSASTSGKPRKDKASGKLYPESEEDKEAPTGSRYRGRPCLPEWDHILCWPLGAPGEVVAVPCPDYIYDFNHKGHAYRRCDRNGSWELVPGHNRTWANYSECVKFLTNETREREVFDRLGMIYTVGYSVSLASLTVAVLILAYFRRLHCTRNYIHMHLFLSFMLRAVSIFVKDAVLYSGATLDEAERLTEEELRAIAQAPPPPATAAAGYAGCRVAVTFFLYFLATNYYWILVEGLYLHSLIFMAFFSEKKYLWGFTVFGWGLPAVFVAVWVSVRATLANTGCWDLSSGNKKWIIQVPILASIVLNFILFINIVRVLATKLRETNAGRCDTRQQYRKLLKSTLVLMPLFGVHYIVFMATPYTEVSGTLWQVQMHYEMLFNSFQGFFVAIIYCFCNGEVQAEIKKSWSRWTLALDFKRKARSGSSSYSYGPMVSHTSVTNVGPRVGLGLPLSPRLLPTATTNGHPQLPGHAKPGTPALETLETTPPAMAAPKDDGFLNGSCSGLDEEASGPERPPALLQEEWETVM

A short description of assay [14]: P-glycoprotein substrates identified in KB-8-5-11 adenocarcinoma cell line, qHTS therapeutic library screen (AID 1346987). Note: series mostly up to about 44 µM; nearly all actives have a fitted effect of over 65% in size. The essentials: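 Luminescence from CellTiter-Glo, read 5 min after addition, quantified survival of KB-8-5-11 (P-gp-overexpressing) cells exposed to compounds for 72 h. AC50 was derived from concentration-response curves.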

Inconclusive results are not listed. Activity calls are given as the source filed them. Unless noted, calls come from the whole dose curve; as a rule, active = well fitted curve in the direction sought with a large enough effect; inconclusive = small, poorly fitted or top-dose-only effect, or another doubt; inactive = no such curve, though single readings can be large; an effect the other way counts as inactive or inconclusive.

Sequence of Atrial natriuretic peptide receptor 2 (Homo sapiens) (P20594 whole entry, looked up): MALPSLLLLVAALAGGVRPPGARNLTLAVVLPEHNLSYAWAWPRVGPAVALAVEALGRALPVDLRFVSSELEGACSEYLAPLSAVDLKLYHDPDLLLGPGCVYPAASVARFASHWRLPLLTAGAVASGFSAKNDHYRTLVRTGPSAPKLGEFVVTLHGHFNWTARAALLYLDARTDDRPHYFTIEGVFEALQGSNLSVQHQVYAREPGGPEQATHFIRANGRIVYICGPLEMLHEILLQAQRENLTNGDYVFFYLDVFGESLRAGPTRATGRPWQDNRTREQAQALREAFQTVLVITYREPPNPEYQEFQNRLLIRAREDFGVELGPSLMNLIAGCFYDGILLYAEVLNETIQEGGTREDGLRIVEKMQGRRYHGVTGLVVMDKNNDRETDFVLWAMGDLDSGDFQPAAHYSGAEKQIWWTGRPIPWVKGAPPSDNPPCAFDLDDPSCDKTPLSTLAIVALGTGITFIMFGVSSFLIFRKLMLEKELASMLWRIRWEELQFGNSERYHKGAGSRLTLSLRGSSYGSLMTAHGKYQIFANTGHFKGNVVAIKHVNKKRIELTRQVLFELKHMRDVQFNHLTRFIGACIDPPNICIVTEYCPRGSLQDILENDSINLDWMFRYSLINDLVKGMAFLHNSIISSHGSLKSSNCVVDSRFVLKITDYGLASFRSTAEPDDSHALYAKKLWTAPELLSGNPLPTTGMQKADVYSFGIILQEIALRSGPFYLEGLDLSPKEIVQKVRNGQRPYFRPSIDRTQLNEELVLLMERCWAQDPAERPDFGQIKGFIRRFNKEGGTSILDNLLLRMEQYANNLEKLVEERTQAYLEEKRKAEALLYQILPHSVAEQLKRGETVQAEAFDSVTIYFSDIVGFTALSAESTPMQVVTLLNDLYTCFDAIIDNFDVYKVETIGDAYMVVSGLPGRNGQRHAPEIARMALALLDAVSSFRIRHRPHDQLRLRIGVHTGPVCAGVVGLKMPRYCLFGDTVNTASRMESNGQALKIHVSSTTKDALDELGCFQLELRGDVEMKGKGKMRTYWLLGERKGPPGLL

For the compound `c1ccc2nc(N3CCNCC3)ccc2c1`, the Potency entry in assay [1], in assay [2], in [3], in assay [4] and in assay [5] was “inactive” throughout.
Turning to `Cc1ncc2n1-c1ccc(Cl)cc1C(c1ccccc1F)=NC2`, the Potency entry in assay [6], in [1], in [2], in assay [3], in assay [4] and in assay [5] was “inactive” each time.
Consider `O=C1NCN(c2ccccc2)C12CCN(CCCOc1ccc(F)cc1)CC2`, for which the Potency result in assay [6], in [1], in [2], in [3], in [4] and in assay [5] was “inactive” throughout.
For `C#C[C@]1(O)CC[C@H]2[C@@H]3CCC4=CC(=O)CCC4=C3C=C[C@@]21CC`, the Potency entry in assay [6], in [1], in [2], in [3], in assay [4] and in [5] was “inactive” throughout.
In the case of `NC(=O)CN1CCCC1=O`, the Potency result in [1], in [2], in assay [3], in assay [4] and in assay [5] was “inactive” in each case. Moreover, the compound was called inactive in assay [7], in [8], in assay [9], in assay [10], in assay [11] and in [12]. Further, in assay [13], the result was inactive.
In the case of `CC(C)(O)C(Cl)(Cl)Cl`, the Potency entry in assay [6], in [1], in [2], in [3], in assay [4] and in [5] was “inactive” in each case.
For the compound `CN1C(=O)CN=C(c2ccccc2)c2cc([N+](=O)[O-])ccc21`, the Potency result in assay [1], in assay [2], in assay [3], in [4] and in assay [5] was “inactive” in each case.
With `CCCCCCCCC(=O)NCc1ccc(O)c(OC)c1`, the Potency result in [1], in [14], in assay [2], in assay [3], in assay [4] and in assay [5] was “inactive” each time.
As to `C[C@@H]1CC[C@H]2[C@@H](C)C(=O)O[C@@H]3O[C@@]4(C)CC[C@@H]1[C@]32OO4`, the Potency entry in assay [6], in [1], in [2], in [3], in assay [4] and in [5] was “inactive” each time.
For `CCNc1nc(Cl)nc(NCC)n1`, the Potency entry in assay [6], in assay [1], in assay [2], in assay [3], in assay [4] and in assay [5] was “inactive” in each case.
For the compound `Nc1ccc(N)cc1`, the Potency result in assay [6], in assay [1], in [2], in [3], in assay [4] and in assay [5] was “inactive” in each case.
`C[C@]12C=CC(=O)C=C1CC[C@@H]1[C@@H]2CC[C@@]2(C)[C@H]1CC[C@]2(C)O`: the Potency result in [6], in [1], in assay [2], in [3], in [4] and in assay [5] was “inactive” throughout.
For the compound `CCN(CC)C(C)C(=O)c1ccccc1` (stereo not drawn), the Potency result in assay [6], in assay [1], in assay [2], in [3], in assay [4] and in assay [5] was “inactive” throughout.
For the compound `C=CCOC(Cn1ccnc1)c1ccc(Cl)cc1Cl` (stereo not drawn), the Potency result in [6], in assay [1], in [2], in [3], in assay [4] and in assay [5] was “inactive” in each case.
`C=CCN1CC[C@]23CCCC[C@H]2[C@H]1Cc1ccc(O)cc13`: the Potency entry in assay [6], in assay [1], in [2], in [3], in assay [4] and in assay [5] was “inactive” throughout.
In the case of `C[C@@H]1CN(C2CCC(C#N)(c3ccc(F)cc3)CC2)CC[C@]1(C(=O)O)c1ccccc1` (stereo partly drawn), the Potency result in [1], in assay [2], in assay [3], in assay [4] and in [5] was “inactive” in each case.
Regarding `CCN(CC)CCOC(=O)C(C)(c1ccccc1)c1ccccc1`, the Potency entry in assay [6], in assay [1], in assay [2], in assay [3], in [4] and in [5] was “inactive” in each case.
For `CN1C[C@@H](NS(=O)(=O)N(C)C)C[C@@H]2c3cccc4c3c(cn4C)C[C@H]21`, the Potency result in [6], in assay [1], in assay [2], in assay [3], in [4] and in [5] was “inactive” in each case.
In the case of `ClC1=C(Cl)C2(Cl)C(CBr)CC1(Cl)C2(Cl)Cl` (stereo not drawn), the Potency result in [6], in assay [1], in [2], in assay [3], in [4] and in [5] was “inactive” throughout.
In the case of `CCCC(C)C1(CC)C(=O)N=C(S)NC1=O` (stereo not drawn), the Potency entry in assay [6], in assay [1], in assay [2], in assay [3], in assay [4] and in [5] was “inactive” in each case.
For `CC[n+]1c(-c2ccccc2)c2cc(N)ccc2c2ccc(N)cc21`, in assay [6], the Potency was 7.94 µM (active). Moreover, the Potency entry in assay [1] and in [2] was “inactive” each time.
As for `CN(C)CCc1c[nH]c2ccc(O)cc12`, the Potency result in assay [14], in [3], in [4] and in assay [5] was “inactive” in each case.
On to `Cc1nnc2n1-c1sc(CCc3ccc(CC(C)C)cc3)cc1C(c1ccccc1Cl)=NC2C` (stereo not drawn), for which the Potency entry in assay [2], in assay [3] and in [4] was “inactive” in each case.
As to `Clc1ccc(CO/N=C(\Cn2ccnc2)c2ccc(Cl)cc2Cl)c(Cl)c1`, the Potency entry in [1], in assay [2], in [3], in assay [4] and in assay [5] was “inactive” in each case.
Turning to `CC[C@H]1C[C@@H]2C[C@H]3c4[nH]c5ccc(OC)cc5c4CCN(C2)[C@@H]13`, the Potency result in [14], in assay [2], in assay [3], in assay [4] and in [5] was “inactive” each time.
With `COc1cc(C[C@@H](C)N)c(OC)cc1Br`, the Potency result in [14], in assay [2], in [3], in assay [4] and in [5] was “inactive” each time.
